Data published in the supplement of paper PMC7411054.
Where a name gives a salt, the structure may show the parent alone.

How the values were obtained:
Details in all cases: treatment time: 24 h
A549-ACTB-RAB5A [1] = assay: lowest phenotypically active concentration; higher = less potent
Procedure, shortened: (§1)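 Phenotypic activity depended on meeting both a deviation and a reproducibility criterion. The fifteen gene-edited A549, HepG2 and WPMY1 reporter lines were treated at 0.3, 1, 3 or 9 µM for 24 h, four wells each, then imaged live with features normalised to solvent control wells. Deviation required ≥3 of 4 wells past the 95th percentile of control Euclidean distances, and reproducibility a median replicate Pearson correlation above the 95th percentile of non-replicates.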

A549-GM130-SQSTM1 [2] = assay: as above
Procedure, shortened: as §1

A549-TUBA1B-RELA [3] = assay: as above
Procedure, shortened: as §1

HepG2-CANX-COX4 [4] = assay: as above
Procedure, shortened: as §1

WPMY1-ACTB-RAB5A [5] = assay: as above
Procedure, shortened: as §1

A549-ACTB-RAB5A [6] = assay: phenotypically active (imaging signature differs from DMSO and reproducible) at any of 0.3-9 uM (binary (1 = active, 0 = inactive)); higher = active
Procedure, shortened: as §1

A549-CANX-COX4 = assay: as above
Procedure, shortened: as §1

A549-GM130-SQSTM1 [7] = assay: as above
Procedure, shortened: as §1

A549-TP53BP1-CLTA = assay: as above
Procedure, shortened: as §1

A549-TUBA1B-RELA [8] = assay: as above
Procedure, shortened: as §1

HepG2-ACTB-RAB5A = assay: as above
Procedure, shortened: as §1

HepG2-CANX-COX4 [9] = assay: as above
Procedure, shortened: as §1

HepG2-GM130-SQSTM1 = assay: as above
Procedure, shortened: as §1

HepG2-TP53BP1-CLTA = assay: as above
Procedure, shortened: as §1

HepG2-TUBA1B-RELA = assay: as above
Procedure, shortened: as §1

WPMY1-ACTB-RAB5A [10] = assay: as above
Procedure, shortened: as §1

WPMY1-CANX-COX4 = assay: as above
Procedure, shortened: as §1

WPMY1-GM130-SQSTM1 = assay: as above
Procedure, shortened: as §1

WPMY1-TP53BP1-CLTA = assay: as above
Procedure, shortened: as §1

WPMY1-TUBA1B-RELA = assay: as above
Procedure, shortened: as §1

Row | Structure (SMILES) | lowest phenotypically active concentration (A549-ACTB-RAB5A [1]) [µM] | lowest phenotypically active concentration (A549-GM130-SQSTM1 [2]) [µM] | lowest phenotypically active concentration (A549-TUBA1B-RELA [3]) [µM] | lowest phenotypically active concentration (HepG2-CANX-COX4 [4]) [µM] | lowest phenotypically active concentration (WPMY1-ACTB-RAB5A [5]) [µM] | phenotypically active (A549-ACTB-RAB5A [6]) | phenotypically active (A549-CANX-COX4) | phenotypically active (A549-GM130-SQSTM1 [7]) | phenotypically active (A549-TP53BP1-CLTA) | phenotypically active (A549-TUBA1B-RELA [8]) | phenotypically active (HepG2-ACTB-RAB5A) | phenotypically active (HepG2-CANX-COX4 [9]) | phenotypically active (HepG2-GM130-SQSTM1) | phenotypically active (HepG2-TP53BP1-CLTA) | phenotypically active (HepG2-TUBA1B-RELA) | phenotypically active (WPMY1-ACTB-RAB5A [10]) | phenotypically active (WPMY1-CANX-COX4) | phenotypically active (WPMY1-GM130-SQSTM1) | phenotypically active (WPMY1-TP53BP1-CLTA) | phenotypically active (WPMY1-TUBA1B-RELA)
1 | C[C@]12CC[C@H](O)C[C@H]1CC[C@@H]1[C@@H]2C[C@@H](O)[C@]2(C)[C@@H](C3=CC(=O)OC3)CC[C@]12O [Digoxigenin] | ≤ 0.3 | ≤ 0.3 | ≤ 0.3 | 3 | 1 | 1 (active) | 1 (active) | 1 (active) | 1 (active) | 1 (active) | 1 (active) | 1 (active) | 1 (active) | 1 (active) | 1 (active) | 1 (active) | 1 (active) | 1 (active) | 1 (active) | 1 (active)
2 | C[C@]12C/C(=C\O)C(=O)C[C@@H]1CC[C@@H]1[C@@H]2CC[C@@]2(C)[C@H]1CC[C@]2(C)O [oxymetholone] | 9 |  |  |  |  | 1 (active) | 0 (inactive) | 0 (inactive) | 0 (inactive) | 0 (inactive) | 0 (inactive) | 0 (inactive) | 0 (inactive) | 0 (inactive) | 0 (inactive) | 0 (inactive) | 0 (inactive) | 0 (inactive) | 0 (inactive) | 0 (inactive)
3 | C#CCN(C)[C@H](C)Cc1ccccc1 [selegiline] |  |  |  |  |  | 0 (inactive) | 0 (inactive) | 0 (inactive) | 0 (inactive) | 0 (inactive) | 0 (inactive) | 0 (inactive) | 0 (inactive) | 0 (inactive) | 0 (inactive) | 0 (inactive) | 0 (inactive) | 0 (inactive) | 0 (inactive) | 0 (inactive)
4 | CCCN1CCC[C@@H]2Cc3n[nH]cc3C[C@H]21 [(-)-Quinpirole hydrochloride] |  |  |  |  |  | 0 (inactive) | 0 (inactive) | 0 (inactive) | 0 (inactive) | 0 (inactive) | 0 (inactive) | 0 (inactive) | 0 (inactive) | 0 (inactive) | 0 (inactive) | 0 (inactive) | 0 (inactive) | 0 (inactive) | 0 (inactive) | 0 (inactive)
5 | COC1=CC(C)=C[C@@H](C)[C@@H](O)[C@@H](C)CC(C)=CC=C[C@H](OC)[C@@H]([C@@H](C)[C@@H](O)[C@H](C)[C@@]2(O)C[C@@H](O)[C@H](C)[C@@H](C(C)C)O2)OC1=O [Bafilomycin A1] | ≤ 0.3 | ≤ 0.3 | ≤ 0.3 | 3 | 1 | 1 (active) | 1 (active) | 1 (active) | 1 (active) | 1 (active) | 1 (active) | 1 (active) | 1 (active) | 1 (active) | 1 (active) | 1 (active) | 1 (active) | 1 (active) | 1 (active) | 1 (active)
